CF NFkB inh – blocks PAF-induced NF-kB reporter in cystic fibrosis cells. AID 588850. KKLEB NF-kB-GFP reporter, GFP fluorescence overnight. inhibition, % at 5 µM. 0.86% of 360,000 active;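 active = at least 50% inhibition at 5 µM, scaled per plate between neutral and stimulator controls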;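 also: PAF is a Pseudomonas aeruginosa culture filtrate used as stimulus; plate controls were PAF-stimulated DMSO wells for no effect and unstimulated DMSO wells for full effect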
HIF-2a block – blocks HIF-2a reporter activity; 0.72% of 360,000 active; inhibition, % at 18.8 µM; 786-0 RCC cells HIF-2a reporter, luciferase luminescence, overnight;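 active = inhibition of the luminescence signal of 40% or more relative to plate controls, in a single-dose primary screen at 18.75 µM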
Peg3 promoter – inhibitors of Peg3 promoter | HeLa PEG-Prom luciferase reporter, luminescence, overnight | inhibition, % at 20 µM | 1.7% of 360,000 active;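 active = inhibition of at least 50% at 20 µM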
KKLEB cytotox – CF airway cell cytotoxicity counter-screen; KKLEB CF airway cells viability, ATPlite luminescence, overnight; hits give low values; cells stimulated with P. aeruginosa culture filtrate; activity change (cytotoxicity), % at 5 µM; 0.36% of 360,000 active;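 active = corrected activity change at or below -50% at 5 µM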
TROY NFkB inh – inhibitors of TROY-dependent NF-kB signaling; 0.98% of 360,000 active; Q293 LMP1-TROYcd NF-kB luciferase reporter, 4 h; inhibition, % at 10 µM;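 active = compounds whose plate-normalised and pattern-corrected inhibition of the luciferase reporter signal at the single screening dose is 50% or more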
TWEAK Fn14 block – inhibitors of TWEAK-Fn14 interaction signaling; 2% of 360,000 active; TWEAK-stimulated Fn14 reporter cells, luciferase luminescence, 8 h; inhibition, % at 10 µM; AID 1159606; in the data active = inhibition above about 50%
Mdm2 MdmX conf – confirmation of inhibitors of human Mdm2/MdmX interaction, set 2. 99% of 740 active. inhibition, % at 8 µM. shares compounds with HIF-2a block. SaOS-2 split-luciferase Mdm2/MdmX complementation, luminescence. AID 504601;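 active = mean inhibition of the luminescence signal across two replicates at or above 26 percent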
Target sequence (O15151 whole entry, looked up): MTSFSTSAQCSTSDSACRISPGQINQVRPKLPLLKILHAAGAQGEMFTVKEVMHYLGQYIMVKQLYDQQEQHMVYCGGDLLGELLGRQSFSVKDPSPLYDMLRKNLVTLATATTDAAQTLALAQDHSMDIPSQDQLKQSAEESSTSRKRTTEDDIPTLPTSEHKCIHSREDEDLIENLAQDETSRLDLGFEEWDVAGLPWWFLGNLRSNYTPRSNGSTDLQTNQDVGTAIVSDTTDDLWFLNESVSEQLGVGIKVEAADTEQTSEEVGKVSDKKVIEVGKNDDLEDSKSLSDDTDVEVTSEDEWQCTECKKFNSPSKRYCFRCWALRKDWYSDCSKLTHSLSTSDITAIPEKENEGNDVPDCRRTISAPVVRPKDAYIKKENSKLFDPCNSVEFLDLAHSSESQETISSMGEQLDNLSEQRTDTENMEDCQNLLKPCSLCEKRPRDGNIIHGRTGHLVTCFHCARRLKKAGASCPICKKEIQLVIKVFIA
Target sequence (Q00987 whole entry, looked up): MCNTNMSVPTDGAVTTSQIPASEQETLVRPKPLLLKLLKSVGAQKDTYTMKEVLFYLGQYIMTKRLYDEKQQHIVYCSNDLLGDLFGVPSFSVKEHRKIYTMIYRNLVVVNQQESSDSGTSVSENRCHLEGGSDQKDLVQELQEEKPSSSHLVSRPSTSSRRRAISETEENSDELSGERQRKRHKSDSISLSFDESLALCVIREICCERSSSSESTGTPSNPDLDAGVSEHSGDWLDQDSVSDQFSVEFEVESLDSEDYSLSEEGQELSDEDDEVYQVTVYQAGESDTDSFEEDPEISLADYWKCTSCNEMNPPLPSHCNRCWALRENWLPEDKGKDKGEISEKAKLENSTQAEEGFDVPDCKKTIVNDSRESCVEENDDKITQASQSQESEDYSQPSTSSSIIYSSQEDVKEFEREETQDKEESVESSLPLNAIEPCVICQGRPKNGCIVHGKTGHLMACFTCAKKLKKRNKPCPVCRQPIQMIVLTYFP
HIF-2a inh conf – HIF-2a inhibition, single concentration confirmation; shares compounds with HIF-2a block; 786-0 RCC cells, HIF-2a luciferase reporter luminescence, overnight; inhibition, % at 18.8 µM; 56% of 1,800 active; AID 651580;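 active = mean inhibition across four replicates of at least 40 percent at the single tested concentration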
HIF-1a counter – HIF-1a inhibition counter-screen for HIF-2a hits; MiaPaCa-2 HIF-1a luciferase reporter, desferoxamine, overnight; shares compounds with HIF-2a block; AID 651589; inhibition, % at 18.8 µM; 72% of 1,800 active;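 active = mean inhibition of the reporter signal across four replicates at the single tested dose of 50% or more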
The depositor's hits bear a star. Only some compounds are listed: those with a hit (about 4% of all), similar ones and a draw of the others.

Screening Cc1ccc(C(=O)N/C(=C\c2ccc(-c3ccc(Cl)cc3)o2)C(=O)NCCCN(C)C)cc1 returned CF NFkB inh 23, HIF-2a block 15, Peg3 promoter 103*, KKLEB cytotox -20, TROY NFkB inh -12, TWEAK Fn14 block -47 and Mdm2 MdmX conf 103*.
`O=C(CCN1C(=O)/C(=C\c2cccs2)SC1=S)NC1=NCCS1` gave CF NFkB inh 2, HIF-2a block 10, Peg3 promoter -1, KKLEB cytotox -2, TROY NFkB inh -20 and TWEAK Fn14 block -5.
Screening COc1cccc(/C=C2\SC(=S)N(CCC(=O)N3CCCCC3CCO)C2=O)c1 (configuration not stated) returned CF NFkB inh 31, HIF-2a block 31, Peg3 promoter 43, KKLEB cytotox -16, TROY NFkB inh -10 and TWEAK Fn14 block 5.
For COc1cccc(C2=Nn3c(nnc3-c3ccccc3O)SC2)c1 the results were CF NFkB inh -21, HIF-2a block 7, Peg3 promoter 15, KKLEB cytotox -10, TROY NFkB inh 20 and TWEAK Fn14 block -5.
CSC[C@H]1CN(Cc2ccccc2)C(=O)[C@@H]1CC(=O)Nc1ccc(Br)cc1 was read as CF NFkB inh 6, HIF-2a block 10, Peg3 promoter 0, KKLEB cytotox 2, TROY NFkB inh 1 and TWEAK Fn14 block 14.
Screening CC(OC(=O)c1cnc2ccccc2n1)c1ccccc1Cl (configuration not stated) returned CF NFkB inh -2, HIF-2a block -102, Peg3 promoter -124, KKLEB cytotox 12, TROY NFkB inh -51 and TWEAK Fn14 block -32.
`O=C(NCc1cc(C(F)(F)F)ccc1Cl)c1cccc2c1C(=O)c1ccc(N3CCC(N4CCCCC4)CC3)cc1S2(=O)=O` gave CF NFkB inh -15, HIF-2a block 92*, Peg3 promoter 99*, KKLEB cytotox -14, TROY NFkB inh -7, TWEAK Fn14 block -93, HIF-2a inh conf -4 and HIF-1a counter 100*.
Cn1c(=O)c2[nH]c(C3CC3)nc2n(C)c1=O was read as CF NFkB inh 8, HIF-2a block 3, Peg3 promoter -6, KKLEB cytotox 3, TROY NFkB inh 4 and TWEAK Fn14 block -5.
`Cc1sc2ncnc(N3CCC(C(=O)Nc4cc(S(C)(=O)=O)ccc4Cl)CC3)c2c1C` gave CF NFkB inh 45, HIF-2a block 41*, Peg3 promoter 33, KKLEB cytotox -2, TROY NFkB inh 41, TWEAK Fn14 block 37, HIF-2a inh conf -1 and HIF-1a counter 74*.
For Cc1ccc(C)c(OCCC(=O)N(C)CC(=O)Nc2c(C)cccc2C)c1 the results were CF NFkB inh 15, HIF-2a block 4, Peg3 promoter 12, KKLEB cytotox 7, TROY NFkB inh 0 and TWEAK Fn14 block -14.
`O=c1[nH]c(=O)n([C@H]2C[C@H](O)[C@@H](CO)O2)cc1C(F)(F)F` gave CF NFkB inh -4, HIF-2a block 8, Peg3 promoter 22, KKLEB cytotox 9, TROY NFkB inh 7 and TWEAK Fn14 block -22.
Screening O=C(NCc1ccccc1)c1onc(CSc2ccccc2)c1C(=O)NCC1CC1 returned CF NFkB inh 19, HIF-2a block -3, Peg3 promoter 20, KKLEB cytotox -10, TROY NFkB inh -2 and TWEAK Fn14 block 30.
`NC(=O)c1ccc(N=Cc2ccc([N+](=O)[O-])s2)cc1` gave CF NFkB inh 22, HIF-2a block 10, Peg3 promoter 47, KKLEB cytotox -13, TROY NFkB inh -8 and TWEAK Fn14 block 11.

Screening results from PubChem.
